Vaccinia mCherry = qHTS for Stage-Specific Inhibitors of Vaccinia Orthopoxvirus: mCherry Reporter Primary qHTS; Vaccinia virus mCherry reporter infection, fluorescence; Potency, µM (titrated, usually from 36.5 µM), without a hit: at the highest dose activity change, negative = inhibition, most hits filed as inhibitors; 0.63% of 310,000 active; AID 720579, 2013; calls by dose curve; tested in A549 cells; also: nearly all actives have a fitted effect of over 35% in size
HCV inhibitor = qHTS Assay for Inhibitors of Hepatitis C Virus (HCV); Huh7.5.1 HCVcc-Cre infection, luciferase reporter, 44 h; 3.4% of 340,000 active; Potency, µM (doses to about 41.8 µM), inactives show at the highest dose activity change, negative = inhibition, actives largely listed as inhibitors; active = well fitted inhibition curve with a large enough effect; inconclusive = small, poorly fitted or top-dose-only effect, or another doubt; inactive = no such curve, though single readings can be large or run the other way
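Antiviral activity was scored by luciferase reporter output from cells infected with HCVcc-Cre (~0.5 moi) in presence of compound, 44 h infection period, cells seeded 1,000/well 4 h prior.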
VACV Venus inh = qHTS for Stage-Specific Inhibitors of Vaccinia Orthopoxvirus: Venus Reporter Primary qHTS; Potency, µM (highest dose often 36.5 µM), without a hit: at the highest dose activity change, negative = inhibition, usual class: inhibitors; Vaccinia virus Venus reporter expression, fluorescence; 0.46% of 330,000 active; AID 720580, 2013; calls by dose curve; tested in A549 cells; also: nearly all actives have a fitted effect of over 30% in size
Starred values were filed as active, the others as inactive; i = inactive; ? = inconclusive; nt = not tested or not shown; ! = not confirmed by another sample; [ ] = remark or other dose. Hits are enriched below; roughly 3.3% of the tested compounds scored in any of these assays. % is scaled to controls: 0 for no effect and ±100 for the full control effect; potency is read from the fitted curve at half-maximal effect.

SMILES	Vaccinia mCherry	HCV inhibitor	VACV Venus inh
CCOC(=O)c1ccccc1OCc1cc(C2Nc3ccccc3C(=O)N2c2cccc3ccccc23)ccc1OC (stereo not drawn)	37.5%	nt	-3.2%
CCOC(=O)c1cnc(NCc2ccc(OC)cc2OC)c2ccccc12	-1.1%[7.34 µM]	nt	-4.7%[7.34 µM]
Cc1ccc(N(C)S(=O)(=O)c2cc(-c3cnc(C4CC4)o3)ccc2C)cc1	-12.4%	3.16µM*	-12.1%
Nc1ncnc2c1[nH]c(=S)n2C1OC(CO)C(O)C1O (stereo not drawn)	33.7%	nt	6.6%
COc1ccc(C(=O)N2Cc3cnnn3-c3ccccc3C2C#N)cc1 (stereo not drawn)	-17.5%	10.8%[8.37 µM]	-1.5%
N#CC1c2ccccc2-n2nncc2CN1Cc1cc(Cl)cc(Cl)c1 (stereo not drawn)	-13.4%	5.62µM*	0.3%
CCSc1nc(-c2ccc(OC)cc2)nc2c1Cc1c(CO)cnc(C)c1O2	-24.4%	nt	-17.9%
O=C(Nc1ccc(S(=O)(=O)N2CCCC2)cc1)c1ccc([N+](=O)[O-])o1	nt	2.82µM*	nt
COC(=O)c1ccc(C(=O)NCC2Cc3cccc(-c4ccc(C(=O)OC)cn4)c3O2)cc1 (stereo not drawn)	-19.5%	nt	-19.1%
Cc1ccc(S(=O)(=O)N2CCCN(c3nc(-c4cccs4)nc4ccccc34)CC2)cc1	-3.4%	nt	-15.7%
Cc1ccc(/C=C/c2onc(C)c2S(=O)(=O)N2CCC(C(=O)Nc3ccc(OC(F)(F)F)cc3)CC2)cc1	-10.7%[7.34 µM]	nt	-3.3%[7.34 µM]
COc1ccc(C2c3ccc(O)cc3Oc3ncn(CCN4CCOCC4)c(=N)c32)cc1OC (stereo not drawn)	i	-23.1%	-9.1%
CCOC(=O)c1sc(NC(=O)CSc2nccc(C)n2)nc1C	nt	-19.4%	nt
Cc1ccccc1C(=O)Nc1nnc([C@@H]2C[C@H](O)[C@@H](CO)O2)s1	-9.8%	nt	-7.1%
O=C(NCCOC(=O)c1cccs1)c1cccnc1	nt	19.3%	0.5%
CNc1cccnc1C=NNC(N)=S	?	3.55µM*	?
Cc1cccc2sc(NC(=O)c3ccc(OCC4CCCO4)cc3)nc12 (stereo not drawn)	-1.9%	?	-9.3%
O=C(Nc1ccc(S(=O)(=O)N2CCOCC2)cc1)c1ccco1	i	-1.0%	-9.5%
Cc1ccc(S(=O)(=O)N2Cc3cnnn3-c3ccccc3C2C#N)cc1 (stereo not drawn)	-9.7%	-20.3%[8.37 µM]	4.3%
O=C(O)c1c2c(nc3ccccc13)CCCC2	17.4%	nt	-11.2%
CC1(C)CC(=O)C2=C(C1)N1C(=C(C#N)C2c2ccccc2Cl)N=C(N)c2ccccc21 (stereo not drawn)	-9.8%	?	-15.2%
CC(=O)N1CCC[C@H]1C(=O)NCC1Cc2cc(-c3cccc(OC(F)(F)F)c3)ccc2O1 (stereo partly drawn)	-0.6%	nt	-25.2%
COc1ccc(N(Cc2ccccc2)N=O)cc1	-5.0%	6.9%	-17.5%
O=C(C1CCCN(S(=O)(=O)c2cccs2)C1)N1CCN(c2ccccc2F)CC1 (stereo not drawn)	-10.3%	nt	-1.7%
O=C(NCCOC(=O)c1ccc(C(=O)OCCNC(=O)c2cccnc2)s1)c1cccnc1	nt	22.4µM*	nt
SMILES	Vaccinia mCherry	HCV inhibitor	VACV Venus inh
Nc1ncnc2c1c(I)cn2C1OC(CO)C(O)C1O (stereo not drawn)	15.8µM*!	nt	?
CCOC(=O)Cn1cc(C(=O)c2cccs2)c2ccccc21	-10.7%	8.91µM*	-3.7%
c1ccc(C2c3ccccc3-n3nncc3CN2CC2CCCCC2)cc1 (stereo not drawn)	?	3.6%[8.37 µM]	-16.1%
COc1cc(-c2c(OC)cccc2OC)cc2c1OCCN(Cc1cn[nH]c1-c1ccc(Cl)cc1)C2	-3.9%	nt	0.0%
O=C(Nc1nc(-c2ccc(F)c(F)c2)cs1)c1ccc(OCC2CCCO2)cc1 (stereo not drawn)	-24.3%	?	-19.2%
CNc1ccc(C=C2C=CC=C2)cc1	11.1%	nt	-5.1%
O=[N+]([O-])c1ccc(N/N=C/c2cccnc2)cc1	i	11.2µM*	-8.6%
CCOc1ccc2nc(NC(=O)c3ccc(OCC4CCCO4)cc3)sc2c1 (stereo not drawn)	-4.5%	3.98µM*	-11.4%
NC(=S)N/N=C\c1c2ccccc2cc2ccccc12	?	12.6µM*	?
COc1ccc(C2c3ccc4ccccc4c3Oc3ncn(CCO)c(=N)c32)cc1 (stereo not drawn)	-11.2%	?	-24.7%
COc1ccc(S(=O)(=O)N2CCNCC2)cc1	i	6.0%	-4.6%
CCCN1CCN(C(=O)c2oc3c(Cl)cccc3c2C)CC1	-8.1%	4.4%	-14.6%
O=C(Nc1ccc(Cc2ccncc2)cc1)c1cccc([N+](=O)[O-])c1	-6.8%	?	-15.0%
COc1ccc(CN2Cc3cnnn3-c3ccccc3C2C#N)cc1 (stereo not drawn)	?	3.98µM*	-15.9%
COc1ccc(C(CNC(=O)c2cc3c(s2)CCC(C)C3)N2CCCC2)cc1 (stereo not drawn)	nt	10µM*	nt
COCCNC(=O)COc1ccc(OCCNC[C@H](O)COc2ccccc2)cc1	i	nt	-14.3%
O=C(Nc1ccccc1N1CCOCC1)c1ccccc1[N+](=O)[O-]	nt	16.4%	nt
Cc1cc(/C=N/n2cnnc2)c(C)n1-c1ccc(OCc2ccc(Cl)cc2)cc1	?	7.94µM*	-22.6%
Cc1nc2c(c(SCC(=O)Nc3ccccc3C(F)(F)F)n1)CCC2	-10.5%	nt	-13.9%
COc1ccc(C(=O)NCC(c2ccc(N(C)C)cc2)N2CCCC2)cc1 (stereo not drawn)	5.5%	nt	?
Cc1cc(N2CCN(C)CC2)ccc1NC(=O)c1ccc(-c2ccc(Cl)cc2)o1	?	14.1µM*	-14.0%
Cc1ccc(S(=O)(=O)N2CCN(C(=O)c3ccccc3Cc3ccccc3)CC2)c(C)c1	-5.1%	-29.4%	-13.8%
COc1ccc(C2c3ccc4ccccc4c3Oc3ncn(CCCO)c(=N)c32)cc1OC (stereo not drawn)	-6.1%[7.34 µM]	12.6µM*	-24.1%[7.34 µM]
COc1ccc(Cc2nc3c4c(ncn3n2)Oc2c(ccc3ccccc23)C4c2ccc(OC)c(OC)c2)cc1 (stereo not drawn)	i	?	-9.3%
COc1cccc(CNC(=O)CCCCCn2c(=O)[nH]c3cc(OC)c(OC)cc3c2=O)c1	-6.8%	nt	0.5%
SMILES	Vaccinia mCherry	HCV inhibitor	VACV Venus inh
Cc1cc(C)c(NS(=O)(=O)c2cc(-c3cnc(C4CC4)o3)ccc2C)c(C)c1	-8.1%	nt	-4.1%
CC(=O)Nc1nonc1-c1nnc(SCC(=O)Nc2ccc(C)cc2C)n1C	6.2%	nt	-6.8%
Cc1ccc(C)c(CN2C[C@H](Sc3nc4ccccc4[nH]3)C[C@H]2C(=O)N2CCCN(C)CC2)c1	-18.5%	nt	-8.8%
CNC(=S)N/N=C/c1ccc2c(c1)OCCO2	nt	-13.8%	nt
Cn1c(=O)c2c(nc(NCCO)n2CCCc2ccccc2)n(C)c1=O	nt	15.8µM*	nt
COCCn1c(SCc2cccc([N+](=O)[O-])c2)nc2ccccc2c1=O	?	11.2µM*	-6.3%
CN1Cc2cnnn2-c2ccccc2C1C#N (stereo not drawn)	-24.5%	16.2%[8.37 µM]	-23.2%
CC(SCc1ccccc1)C(=O)N/N=C/c1ccc(OCC(=O)NCc2ccco2)cc1 (stereo not drawn)	-22.5%	11.2µM*	?
O=C(NC1CCCCC1)c1ccc(-c2ccccc2F)o1	-15.2%	0.708µM*	-15.9%
CN1CCN(c2ccc(NC(=O)c3ccc(Br)o3)cc2)CC1	nt	12.9%	nt
COc1ccc(C2c3ccc4ccccc4c3Oc3ncn(CCO)c(=N)c32)cc1OC (stereo not drawn)	-2.8%	10µM*	?
Nc1ncnc2c1ncn2[C@@H]1O[C@H](CO)[C@@H](O)[C@@H]1O	?	11.2%	-22.8%
Cn1c(=O)c2c(nc(NCc3ccccc3)n2CCCc2ccccc2)n(C)c1=O	nt	?	-17.7%
CC(=O)Nc1ccc(S(=O)(=O)N2Cc3cnnn3-c3ccccc3C2C#N)cc1 (stereo not drawn)	-8.8%	0.316µM*	2.3%
CSc1ccc(C(=O)N2CCc3c(cnc(C)c3CNC(=O)c3cncs3)C2)cc1	-0.4%	nt	-2.5%
COc1ccccc1CN1CCCC(n2cc(C(=O)N3CCCCC3)nn2)C1 (stereo not drawn)	-6.1%	nt	-7.9%

Compound activity as filed in PubChem.
